Bioassay records as filed in PubChem.
Rows were chosen to be rich in hits. Some 12% of all compounds tested hit in one or more screens of this group.
OTUD3 block = inhibitors of human OTUD3 deubiquitinase. OTU domain-containing protein 3 (Homo sapiens), Q5T2D3. purified OTUD3, Ub-rhodamine fluorescence, 2 h. inhibition, % at 25 µM. hit rate 0.7% among 47,000
USP28 block = inhibitors of human USP28 deubiquitinase. AID 1645857, 2021. inhibition, % at 25 µM. Ubiquitin carboxyl-terminal hydrolase 28 (Homo sapiens), Q96RU2. purified USP28, Ub-rhodamine cleavage fluorescence, 30 min. hit rate 3% among 47,000
USP17 block = inhibitors of human USP17 deubiquitinase; inhibition, % at 50 µM; purified USP17, Ub-rhodamine cleavage fluorescence, 3 h; Ubiquitin carboxyl-terminal hydrolase 17-like protein 5 (Homo sapiens), A8MUK1; hit rate 6.5% among 47,000
USP30 inh = inhibitors of human USP30 deubiquitinase; hit rate 5.3% among 47,000; Ubiquitin carboxyl-terminal hydrolase 30 (Homo sapiens), Q70CQ3; inhibition, % at 25 µM; purified USP30, Ub-rhodamine cleavage fluorescence; AID 1645860, 2021
Target sequence (Q70CQ3 whole entry, looked up): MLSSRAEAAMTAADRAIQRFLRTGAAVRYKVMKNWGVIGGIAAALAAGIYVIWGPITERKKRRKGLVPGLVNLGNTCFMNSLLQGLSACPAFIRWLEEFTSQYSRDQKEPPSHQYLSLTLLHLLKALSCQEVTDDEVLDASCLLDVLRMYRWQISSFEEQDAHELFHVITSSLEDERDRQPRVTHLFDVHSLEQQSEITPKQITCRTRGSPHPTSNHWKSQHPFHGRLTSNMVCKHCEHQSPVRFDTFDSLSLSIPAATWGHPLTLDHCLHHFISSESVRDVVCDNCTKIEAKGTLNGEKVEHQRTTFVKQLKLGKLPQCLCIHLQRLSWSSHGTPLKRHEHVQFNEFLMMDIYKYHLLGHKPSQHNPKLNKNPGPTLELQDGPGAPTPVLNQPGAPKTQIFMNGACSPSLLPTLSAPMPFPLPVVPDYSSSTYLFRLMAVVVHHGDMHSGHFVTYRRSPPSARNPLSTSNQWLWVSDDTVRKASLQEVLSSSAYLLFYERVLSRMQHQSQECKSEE
The depositor's hits bear a star; i = inactive; / = not tested or not shown. Rule as the data show it: active = inhibition above about 30%; inactive = the rest.

SMILES	OTUD3 block	USP28 block	USP17 block	USP30 inh
Cc1ccc(-c2c3c(=O)n(C)c(=O)n(C)c3cn2C(C)C)cc1	-1	-5	0	-3
O=C(c1noc2ccc(S(=O)(=O)N3CCCC3)cc12)N1CCCCC1	17	9	6	22
Cc1nc2ccc(NC(=O)COc3ccccc3[N+](=O)[O-])cc2s1	-2	6	/	57*
COc1ccc2c(ccn2CC(=O)NC(C)CCc2ccccc2)c1 (stereo not drawn)	7	2	1	-16
COc1nccc(N2CCC(CC(=O)NC3CCCCC3)CC2)n1	15	8	4	23
CC(C)=CCc1cccc2c(C3=C(O)C(=O)C(c4c[nH]c5c(CC=C(C)C)cccc45)=C(O)C3=O)c[nH]c12	31*	52*	72*	43*
CC(C)(C)c1cc(C(=O)N2CCOCC2c2ccn[nH]2)n[nH]1 (stereo not drawn)	-14	-21	-14	-34
NCc1ccc([C@@H]2CN(C(=O)c3ccc4ncccc4c3)C[C@H]2c2ccn[nH]2)cc1	5	/	68*	/
Cc1ccc(-n2ccnc(NC(=O)c3ccccn3)c2=O)cc1C	1	-12	/	-11
Cc1ccc(C(=O)c2cn(CC(=O)Nc3ccc(Cl)cc3)c3ccc(F)cc3c2=O)cc1	-20	-60	-26	-219
O=C(COc1ncnc2ccccc12)Nc1ccc(OCc2ccccc2)cc1	-1	/	48*	/
Cc1nn(-c2nc3ccccc3o2)c2c1C(c1cccc(F)c1F)CC(=O)N2 (stereo not drawn)	22	16	27	32*
O=C(Cn1c(=O)n(CCC(=O)N2CC=C(c3ccccc3)CC2)c(=O)c2ccccc21)NCc1ccco1	20	25	63*	28
O=C(Nc1ccc(F)cc1)C1CCCN(S(=O)(=O)N2CCCCCC2)C1 (stereo not drawn)	2	3	-9	15
Cc1cc(C(=O)N2CCOC3(CC=CCN(CCc4ccccc4)C3=O)C2)n2nccc2n1 (stereo not drawn)	76*	-1	3	0
COc1ccc(OC)c(-c2cn3ccn(-c4ccc5c(c4)CCC5)c(=O)c3n2)c1	2	21	/	51*
O=C(COc1cccc2ccc(N3CCC(Cc4ccccc4)CC3)nc12)Nc1cccc(Cl)c1	2	5	39*	2
Cn1cc(C(=O)Nc2cccc(Cl)c2)c(S(=O)(=O)N2CCCCCC2)n1	8	12	-13	20
O=C(COc1ncnc2scc(-c3ccccc3)c12)Nc1cc(C(F)(F)F)ccc1Cl	-7	-20	-22	-79
Cc1cccc(NC(=O)c2ccn(COc3ccc(F)cc3)n2)n1	0	10	17	4
O=C(c1ccnnc1)N1CCCCC1c1ncc(Cc2ccccc2)o1 (stereo not drawn)	0	0	-1	7
CC(NC(=O)CSc1nnc2n(-c3ccccc3)c(=O)c3ccccc3n12)c1ccccc1 (stereo not drawn)	8	10	12	48*
CCCc1cc(=O)n2[nH]c(COc3ccccc3)c(-c3ccccc3)c2n1	13	40*	40*	55*
O=C(c1cccc(Br)c1)N1CCC2(CC1)NCCc1[nH]cnc12	-4	-3	4	0
Cc1cccc(C(=O)Nc2cccc(SC(C(=O)Nc3ccc(Cl)c(C(=O)O)c3)c3ccccc3)c2)c1 (stereo not drawn)	21	44*	80*	47*
SMILES	OTUD3 block	USP28 block	USP17 block	USP30 inh
Fc1ccc(Sc2ncccc2-c2nc3ccccc3s2)cc1	22	20	14	22
CCCCCC(=O)N1c2ccccc2NC2=C(C(=O)CC(c3ccc(C(C)(C)C)cc3)C2)C1c1ccncc1 (stereo not drawn)	15	28	74*	25
COc1cc(C#CCN2CCOCC2)c(OC)cc1C#CCN1CCOCC1	-2	7	-1	7
O=C(c1cccnc1)N1CCc2[nH]nc(Nc3ccccc3)c2C1	-4	-3	-7	-13
O=C(Nc1nc2ccccc2s1)c1ccc2c(c1)C(=O)N(Cc1cccnc1)C2=O	1	-3	58*	24
Cc1cccc(NC(=O)c2nc(N3CCOCC3)c3cnn(C)c3n2)c1	9	19	44*	42*
Cc1cccnc1-n1c(C)c(C)c2c1ncn1nc(-c3ccco3)nc21	10	3	40*	0
CCc1nc(SCC(=O)Nc2ccccc2Cl)c2oc3ccccc3c2n1	0	-6	58*	-2
COc1c(O)c2c(c3cc(C(=O)O)[nH]c13)CCN2C(N)=O	12	14	37*	15
O=C(COC(=O)c1ccc(CN2CCCC2=O)cc1)c1ccc2c(c1)OCCO2	-5	90*	9	-25
Cc1ccc(CCNC(=O)c2nn(C34CC5CC(CC(C5)C3)C4)cc2[N+](=O)[O-])cc1	27	23	9	47*
COc1cccc(Cn2nc3n(CC(C)C)c(=O)c4ccc(C(=O)NC(C)C)cc4n3c2=O)c1	13	4	18	30*
O=C(CN1CCC2(CCC1=O)NC(=O)c1ccccc1N2)Nc1cccc(C(F)(F)F)c1 (stereo not drawn)	-16	-11	-12	-11
O=C(Nc1ccc(Sc2ccc(F)cc2)cc1)c1cccc(C(F)(F)F)c1	19	24	17	40*
CC(C)NC(=O)COc1ccccc1-c1nnc(-c2ccccc2)o1	9	21	30	50*
CC(C)(C)n1ncc2c(=O)n(CC(=O)Nc3cccc([N+](=O)[O-])c3)cnc21	12	3	-29	-12
CN1C(=O)c2cc(NC(=O)c3ccccc3Cl)ccc2Oc2ccccc21	-4	80*	2	9
Cc1ccc(/C=C/C(=O)c2oc3ccc(F)cc3c2C)cc1	7	0	8	3
Cc1ccc(NC(=O)Cn2c(N3CCOCC3)nc3cc(C)n(C)c3c2=O)cc1	-5	-11	14	49*
O=C1CC(c2ccc(Cl)cc2)c2c(nc(-c3ccccc3)[nH]c2=O)N1 (stereo not drawn)	6	-7	6	-2
O=C(Nc1ccccc1)c1nc2c(s1)CCN(C(=O)c1cccnc1)CC2	6	7	-10	7
O=S(=O)(C1CC1)N1CCC2(CCN(c3ncccn3)CC2)C1	2	5	-6	2
Cc1ccc(NC(=O)c2ccn(COc3ccc(Cl)c(C)c3)n2)nc1	-1	-6	34*	22
CCc1cccc2c(C(=O)COC(=O)C(NC(=O)c3cccc(S(=O)(=O)N4CCOCC4)c3)C(C)C)c[nH]c12 (stereo not drawn)	0	1	10	-28
CC(CCc1ccccc1)NCc1c(C(=O)O)n(Cc2ccc(F)cc2)c2ccccc12 (stereo not drawn)	9	34*	2	4
